Screening data from PubChem.
Hits are enriched below; roughly 1.6% of the tested compounds scored in any of these assays.
ATG4B inh = blocks human ATG4B protease cleavage of LC3 substrate | Q9Y4P1 | ATG4B cleavage of LC3-PLA2, NBD-HPC fluorescence, 1 h | inhibition, % at 8.33 µM | actives 0.51% (n = 340,000) | AID 504462; in the data active means inhibition above about 40%
Target sequence (Q9Y4P1 whole entry, looked up): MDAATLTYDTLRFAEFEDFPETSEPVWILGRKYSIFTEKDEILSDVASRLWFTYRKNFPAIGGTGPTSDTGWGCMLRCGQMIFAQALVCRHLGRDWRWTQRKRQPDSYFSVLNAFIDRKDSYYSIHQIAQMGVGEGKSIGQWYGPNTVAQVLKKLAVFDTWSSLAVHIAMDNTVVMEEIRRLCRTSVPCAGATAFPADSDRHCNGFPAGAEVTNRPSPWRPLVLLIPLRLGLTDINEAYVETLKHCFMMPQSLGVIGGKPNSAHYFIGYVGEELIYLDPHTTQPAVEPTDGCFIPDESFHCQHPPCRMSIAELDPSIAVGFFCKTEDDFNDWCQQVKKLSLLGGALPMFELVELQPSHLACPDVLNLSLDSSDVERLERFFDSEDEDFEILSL
Efflux pump mplx = inhibitors of Candida antifungal efflux pumps expressed in yeast; actives 0.44% (n = 330,000); inhibition, % at 10 µM; S. cerevisiae Candida pump triplex, Nile Red efflux;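 active means plate passing quality check with inhibition over a set limit, or well fluorescence over plate mean plus 4 SD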;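 further: Nile Red retained in pooled yeast measured as flow cytometry median fluorescence; 0% = buffer negative control and 100% = Enniatin B positive control; higher means more Nile Red kept so more efflux inhibition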
CR mimetic SO = lowers age-related superoxide in aged yeast cells; S. cerevisiae aged cells, superoxide DHE fluorescence; stronger effect = lower value; actives 0.18% (n = 330,000); superoxide response (% of plate mean), % at 10 µM;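 active means superoxide response under a set limit, about three screen SD below normal, cut at about 65% in these data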;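 further: yeast aged for seven days with compound at 30 °C before DHE staining; 100% = average MFI of all compound-treated wells on the plate with controls excluded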
GRK2 inh = blocks RNA aptamer binding to human GRK2 | AID 488847 | actives 0.59% (n = 330,000) | bead flow cytometry, FAM-aptamer displacement from GRK2 | inhibition of aptamer binding, % at 10 µM;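 active means inhibition of aptamer binding above 40%, roughly 3 SD of noise, on plates passing a quality check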;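 further: median bead fluorescence of bound FAM aptamer so fluorescent compounds give negative values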
Cmpd fluor yeast = compound fluorescence in yeast efflux pump counter-screen. shares compounds with Efflux pump mplx. S. cerevisiae AD/pABC3, flow cytometry. fluorescence ratio to DMSO, % at 10 µM. actives 4% (n = 1,700). AID 588517;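 active means fluorescence ratio to DMSO above its plate's cutoff, the plate mean ratio plus 5 SD, cut at about 210% in these data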;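 further: unstained yeast with no Nile Red so the signal is compound autofluorescence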
CaMdr1 efflux inh = inhibitors of Candida albicans Mdr1 efflux pump. actives 1% (n = 1,700). S. cerevisiae AD/CaMDR1, Nile Red efflux, flow cytometry. shares compounds with Efflux pump mplx. AID 588518. inhibition, % at 10 µM; in the data active means inhibition above about 26%;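 further: 0% = DMSO vehicle and 100% = reference inhibitor; higher means more Nile Red retained so more efflux inhibition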
CaCdr2 efflux inh = blocks the Candida albicans Cdr2 efflux pump in yeast; Nile Red retention ratio vs DMSO, % at 10 µM; S. cerevisiae AD/CaCDR2, Nile Red retention, flow cytometry; actives 4% (n = 1,700); shares compounds with Efflux pump mplx; in the data active means Nile Red retention ratio vs DMSO above about 190%;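 further: higher ratio means more blocking of Cdr2 efflux of the dye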
CaCdr1 efflux inh = inhibitors of Candida albicans Cdr1 efflux pump; shares compounds with Efflux pump mplx; S. cerevisiae AD/CaCDR1, Nile Red efflux, flow cytometry; inhibition, % at 10 µM; actives 1% (n = 1,700); AID 588522;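 active means inhibition above the screen-wide mean plus twice its standard deviation, cut at about 32% in these data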
* hit, by the source's call; / = no result shown; + = active, no number.

SMILES | ATG4B inh | Efflux pump mplx | CR mimetic SO | GRK2 inh | Cmpd fluor yeast | CaMdr1 efflux inh | CaCdr2 efflux inh | CaCdr1 efflux inh
C/C(=N\Nc1nc(N)cc(Cl)n1)c1ccc(F)cc1 | -7 | 0.5* | 87 | 0 | 100 | 0 | 101 | 0
Cc1cccc(CC(=O)Nc2ccc(C(=O)N3CCOCC3)cc2)c1 | 1 | 0 | 120 | 2 | / | / | / | /
Cc1ccc(C(=O)NCc2ccncc2)cc1S(=O)(=O)Nc1cccc(C)c1C | -11 | 0 | 83 | 2 | / | / | / | /
COc1ccc(Cn2nnc3c(=O)[nH]c(C4CCN(S(=O)(=O)c5ccc(C)cc5)CC4)nc32)cc1 | -9 | 0 | 88 | 1 | 112 | 0 | 110 | 0
CC(=O)N1CCN(C(=O)CCC(=O)O)CC1 | -12 | 0 | 114 | 0 | / | / | / | /
COc1ccc([C@H]2CC(=O)C=C(c3ccc4c(c3)sc3ccccc34)C2)cc1 | -7 | 0 | 108 | 0 | / | / | / | /
Cc1ccc(-n2nc(C)c(NC(=O)CCl)c2C)cc1 | 3 | 10* | 108 | 1 | 99 | 0 | 104 | 2
Cc1sc2ncnc(SCC(=O)N3CCCC(C(F)(F)F)C3)c2c1C (configuration not stated) | 8 | 0 | 101 | 2 | / | / | / | /
O=c1[nH]c(C2CCN(S(=O)(=O)c3ccccc3C(F)(F)F)CC2)nc2c1nnn2Cc1ccccc1 | -11 | 3.1* | 102 | 1 | 109 | 0 | 104 | 0
O=C(NCCS(=O)(=O)N1CCN(c2cccc(Cl)c2)CC1)c1ccc2c(c1)OCO2 | 0 | 0 | 90 | 0 | / | / | / | /
CCC(C)n1cnc2c(c1=O)c1nc3ccccc3nc1n2Cc1ccc(OC)cc1 (configuration not stated) | -4 | 70* | 86 | 4 | 100 | 0 | 123 | 1
CCCCSc1ncnc2[nH]ncc12 | 0 | 0 | 99 | 0 | / | / | / | /
Cc1cc(=O)n(C2CCS(=O)(=O)C2)[nH]1 (configuration not stated) | 7 | 0 | 100 | 4 | / | / | / | /
COc1ccc(C)cc1NC(=O)C1CC(=O)OC12CCCCC2 (configuration not stated) | 0 | 1.3* | 90 | 1 | 100 | 0 | 114 | 0
COCc1nnc(NC(=O)COc2ccc3c(c2)OCO3)s1 | -1 | 0 | 101 | 0 | / | / | / | /
Cn1cc(Br)c(C(=O)NNC(=O)c2ccc(Cl)cc2)n1 | 4 | 8.9* | 100 | 0 | 91 | 0 | 95 | 0
CC(C)n1c(N2CCN(CC(=O)NCc3cccs3)CC2)nc2ccccc21 | -14 | 1.5* | 98 | 1 | 105 | 0 | 76 | 0
O=C(COc1ccc(S(=O)(=O)N2CCOCC2)cc1)NCc1ccccn1 | 0 | 0 | 98 | 3 | / | / | / | /
O=C(NC1CCCCCC1)C1Cc2ccccc2CN1C(=O)c1ccco1 (configuration not stated) | -8 | 0 | 103 | 3 | / | / | / | /
CC(=C\c1ccccc1)/C=C1/SC(=S)N(C(C(=O)O)C(C)C)C1=O (configuration not stated) | 26 | / | / | / | / | / | / | /
COc1ccc(NC2CC(=O)N(c3cc([N+](=O)[O-])ccc3C)C2=O)cc1 (configuration not stated) | 2 | 1.1* | 117 | 18 | 115 | 0 | 114 | 0
CC(Nc1nc(-c2ccccc2)nc2ccccc12)c1ccccc1 (configuration not stated) | 9 | 1.9* | 122 | 11 | 100 | 0 | 106 | 0
COCCCN(C(=S)Nc1c(C)cc(C)cc1C)C(C)c1ccccn1 (configuration not stated) | 29 | 0 | 96 | 0 | / | / | / | /
CC1CCN(C(=O)c2ccc(NS(C)(=O)=O)cc2)CC1 | -12 | 0.6* | 114 | 9 | 99 | 0 | 107 | 0
Cc1ccc(-n2c(-c3ccc(Br)cc3)c[n+]3c2CCc2ccc4cccnc4c2-3)cc1 | 20 | 1.1* | 128 | 0 | 107 | 0 | + | 0
SMILES | ATG4B inh | Efflux pump mplx | CR mimetic SO | GRK2 inh | Cmpd fluor yeast | CaMdr1 efflux inh | CaCdr2 efflux inh | CaCdr1 efflux inh
Cn1cc(Br)c(C(=O)Nc2sc3c(c2C#N)CCC3)n1 | -5 | 0 | 111 | 0 | 106 | 0 | 112 | 0
COc1ccc(C(=O)C(C)OC(=O)CNC(=O)c2ccco2)cc1 (configuration not stated) | 5 | 0 | 94 | 0 | / | / | / | /
O=C(O)CCN1C(=O)/C(=C\c2ccc(-c3nc4ccccc4s3)o2)SC1=S | -13 | 0.9* | 161 | 31 | 114 | 8 | + | 56*
O=S(=O)(c1cccs1)N1CCN(c2ccccc2F)CC1 | 0 | 0 | 92 | 3 | / | / | / | /
Cc1cccc(C(=O)N2CCC(=O)N(C(COCc3cccc(C(F)(F)F)c3)Cc3ccccc3)CC2)c1 (configuration not stated) | -2 | 1.0* | 111 | 2 | 101 | 0 | 98 | 0
COc1cc2c(cc1O)CCN(C(=O)c1ccco1)C2C (configuration not stated) | 4 | 1.2* | 110 | 0 | 97 | 0 | 110 | 0
CC(C)OC(=O)c1ccc(COC(=O)c2cccc(-c3nnc(-c4ccccc4)o3)c2)cc1 | 2 | 7.6* | 105 | 0 | 112 | 0 | 101 | 0
Cc1ccccc1N(CC(=O)Nc1ccc(S(=O)(=O)N2CCOCC2)cc1)S(C)(=O)=O | 14 | 0 | 106 | 3 | / | / | / | /
O=c1cc(CSc2ccccc2)nc(-c2ccncc2)[nH]1 | -2 | 0 | 103 | 6 | / | / | / | /
CCCCC1C2=C(CCCC2=O)OC2=C1C(=O)CCC2 | -2 | 7.6* | 104 | 2 | 94 | 0 | 91 | 0
